Screens as filed in PubChem BioAssay.
Measles inh – inhibitors of measles virus growth in cells, primary screen, measles RdRp inhibitor project, cell-based, single point, HTS. AID 745, 2007. z-score (concentration not given with the values). 33,000 tested, 0.1% active. infected Vero cells, GFP fluorescence, 64 h; stronger effect = lower value; in the data active = z-score below about -3
Of the large screens only hits and unclear results are named; the others gave an inactive call. The entries come from a sample that favours hits as a whole.

c1ccc(-c2cn3c4ccccc4n(CCN4CCCCC4)c3n2)cc1	Measles inh -3.1
N=c1n(CCO)c2ccccc2n1CCN1CCCCC1	none
O=C(CCN1C(=O)COc2ccccc21)NCCN1CCc2ccccc2C1	Measles inh -6.4
CCN(CC)c1cc(C)c2cc([N+](=O)[O-])ccc2n1	none
O=C(CN(c1ccc(Cl)c(C(F)(F)F)c1)S(=O)(=O)c1ccccc1)NCC1CCCO1 (configuration not stated)	none
CCn1c(COc2ccccc2C)nc2ccccc21	none
COc1ccc(C)cc1NC(=O)C1CCN(C(=O)c2ccccc2C)CC1	none
CCCCCCSc1nnc(-c2ccco2)c(-c2ccco2)n1	none
Cc1ccc(OCC(=O)OCCN2CCOCC2)cc1	none
CC(C)(C)c1cc(Br)ccc1OCCCN1CCOCC1	Measles inh -3.3
CCN(CC)c1ccc(NC(=O)c2ccc(C)o2)cc1	none
CC1CCCC(C)N1CCNC(=O)CCN1C(=O)COc2ccccc21 (configuration not stated)	none
CC(C)CCNC(=O)c1ccc(CSCc2ccc(Cl)cc2)o1	none
COc1ccc(Cc2nc(C)cc(Cl)n2)cc1Cl	Measles inh -3.8
Cc1cccc(C(=O)Nc2sc3c(c2C(=O)Nc2ccccc2Cl)CCCC3)c1	Measles inh -4.4
CCCCCSc1nc2ccccc2[nH]1	none
Cc1cccc(C(=O)Nc2sc3c(c2C(=O)NCc2ccco2)CCCC3)c1	none
COc1cccc(C2Nc3ccccc3NC3=C2C(=O)CC(c2cccs2)C3)c1OC (configuration not stated)	none
NC(=O)c1ccc(NC(=O)CCC(=O)Nc2ccc(C(N)=O)cc2)cc1	none
COc1ccc(OC)c(-n2c(=S)[nH]c3cc(C(=O)Nc4ccc5c(c4)CCC5)ccc3c2=O)c1	none
O=C(NCCN1CCOCC1)C1CCCN(S(=O)(=O)c2cccc3nsnc23)C1 (configuration not stated)	none
O=C(Nc1ccc(-c2nc3ccccc3o2)c(O)c1)c1sc2ccccc2c1Cl	none
COC(=O)C(NS(=O)(=O)c1ccccc1)C(C)C (configuration not stated)	none
CC1CCN(C(=O)c2c(NC(=O)c3ccco3)sc3c2CCC(C(C)(C)C)C3)CC1 (configuration not stated)	none
CC(C)OC(=O)c1c(NC(=O)c2ccc(Cl)c([N+](=O)[O-])c2)sc2c1CCCC2	Measles inh -3.8
Cc1cn2c3ccccc3n(CCN3CCCCC3)c2n1	none
COCc1nc2ccccc2n1CCOc1ccccc1C	Measles inh -3.4
Cc1ccc2nc(NC(=O)C3CCC(CNS(=O)(=O)c4ccc(Br)s4)CC3)sc2c1 (configuration not stated)	none
NS(=O)(=O)c1ccc(CCNC(=O)C2CCCN(S(=O)(=O)c3cccc4nsnc34)C2)cc1 (configuration not stated)	none
CCOC(=O)c1sc2ncnc(Nc3cc(F)ccc3C)c2c1C	none
O=C(c1cc2nc(-c3ccc4c(c3)OCO4)cc(C(F)(F)F)n2n1)N1CCN(c2ccccc2Cl)CC1	none
COCCCNC(=O)c1ccc2c(=O)n(CCOC)c(=O)[nH]c2c1	none
COCCNC(=O)c1cnn2c(C)c(Cc3ccccc3Cl)c(C)nc12	none
COc1ccccc1OCCCCCCN1CCOCC1	none
Cc1cccc(C(=O)Nc2sc3c(c2C(=O)Nc2ccccc2Cl)CCC3)c1	none
Cn1cc(SCC(=O)Nc2ccc(F)cc2)c2ccccc21	none
O=C(NCc1ccccc1)c1cccc(-n2c(=S)[nH]c3cc(Cl)ccc3c2=O)c1	none
Cc1cc2cc(CCNC(=O)C3CCCC3)c(=O)[nH]c2cc1C	none
COc1ccc(-n2nc3c(c2NC(=O)c2ccco2)CS(=O)C3)cc1 (configuration not stated)	none
CCOC(=O)C1=C(C)Nc2nc(SCc3cccc(Cl)c3)nn2C1c1ccc(Cl)cc1 (configuration not stated)	none
COC(=O)c1ccc(-n2nnnc2SCC(=O)Nc2ccc(C)c(C)c2)cc1	none
CC(=O)NCCNC(=O)c1ccc(CNc2nc(=S)[nH]c3ccccc23)cc1	none
O=C(Nc1ccc2c(c1)OC(F)(F)O2)c1cccnc1	none
COc1nc(Cl)cc(C)c1C(=O)NCc1ccc(Cl)cc1	none
CCCCOC(=O)c1ccccc1N1C(=O)C2C3CCC(C3)C2C1=O (configuration not stated)	none
O=C(c1cc(-c2ccc(Br)cc2)on1)N1CCN(c2ccccc2)CC1	none
Cc1ccc(CNC(=O)CCCn2c(=O)c3sccc3n(Cc3c(C)cc(C)cc3C)c2=O)cc1	none
COCCn1c(=O)[nH]c2cc(C(=O)NCCN3CCN(c4ccccc4)CC3)ccc2c1=O	Measles inh -3.6
Cc1ccc(NC(=O)CN(Cc2ccccc2)S(=O)(=O)c2ccc(Br)cc2)cc1C	none
CCc1ccc(C2CC(c3ccc(OC)c(OC)c3)=NN2S(C)(=O)=O)cc1 (configuration not stated)	none
CCC(C)NC(=O)c1ccc2c(c1)N(CC)C(=O)c1ccccc1S2 (configuration not stated)	none
CC1CC(=O)N(c2ccc(NCCc3c[nH]c4ccccc34)c([N+](=O)[O-])c2)C1=O (configuration not stated)	none
CCN(CC)C(=O)c1ccc2c(=O)n(-c3cc(OC)ccc3OC)c(=S)[nH]c2c1	Measles inh -5.5
COc1ccc(Cc2c(Cl)ncnc2Cl)cc1	none
